Values joined by “and” are separate entries in the source; they are usually repeats but may differ in a detail not shown here. Identical values can stand only once. Results filed as inconclusive are left out. Unmarked numbers belong to inactive results. Active and inactive are the calls of the source. Calls come from the whole dose curve; as a rule, active = well fitted inhibition curve with a large enough effect; inconclusive = small, poorly fitted or top-dose-only effect; inactive = flat fitted curve, though single readings scatter. Where a SMILES comes first, the peptide text is derived from it. [ ]: non-standard residue; d: D form.
What follows are compounds tested on HaCat (assay: Cytotoxic Profiling of Annotated Libraries Using Quantitative High-Throughput Screening (AID 1296008; note: nearly all actives have a fitted effect of over 60% in size)). Settings: Five cell lines viability, CellTiter-Glo ATP luminescence, 48-72 h; max response: active compounds read low.
In short: (§1)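 Compounds were pin-transferred onto cells and incubated 48 or 72 hr at 37 degree Celsius, 95% humidity. CellTiter-Glo was added, plates sat 10 min at room temperature, then ATP-coupled luminescence was imaged as the viability read-out.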
% is set by controls: 0 for no effect and ±100 for the full control effect; potency is the fitted concentration of half-maximal effect.

Row | SMILES | max response | outcome
1 | CC[C@H]1OC(=O)[C@H](C)[C@@H](O[C@H]2C[C@@](C)(OC)[C@@H](O)[C@H](C)O2)[C@H](C)[C@@H](O[C@@H]2O[C@H](C)C[C@H](N(C)C)[C@H]2O)[C@@](C)(O)C[C@@H](C)[C@@H]2N[C@@H](COCCOC)OC([C@H]2C)[C@]1(C)O | -20.8% | –
2 | Cc1cc(O)cc(Oc2cc(C)c(C(=O)O)c(O)c2)c1 | – | inactive
3 | CN1C(=O)c2ccccc2-n2c(nc3ccccc3c2=O)/C1=C/c1ccccc1 | -6.39% | –
4 | C=C1C(OC(C)=O)C(=O)C2C(C)(C)C(OC(C)=O)CCC2(C)C1CC(OC(C)=O)/C(C)=C/COC(C)=O (stereo not drawn) | – | inactive
5 | CC[C@H](/C=C/[C@@H](C)[C@H]1CC[C@H]2[C@@H]3CC=C4C[C@@H](O)CC[C@]4(C)[C@H]3CC[C@]12C)C(C)C | 0.322% | –
6 | N[C@@H](CC(=O)N1CCn2c(nnc2C(F)(F)F)C1)Cc1[nH]nc2c(F)c(F)ccc12 | -2.51% | –
7 | C/C=C1/[C@H](O[C@@H]2O[C@H](CO)[C@@H](O)[C@H](O)[C@H]2O)OC=C(C(=O)OC)[C@H]1CC(=O)O[C@@H]1O[C@H](CO)[C@@H](O)[C@H](O)[C@H]1O | – | inactive
8 | COc1cc([C@H]2OC[C@@H]3[C@@H](c4ccc(O[C@@H]5O[C@H](CO)[C@@H](O)[C@H](O)[C@H]5O)c(OC)c4)OC[C@]23O)ccc1O | – | inactive
9 | CNc1nc(Nc2cnn([C@H]3CCN(C4COC4)C[C@@H]3F)c2Cl)ncc1C(F)(F)F | – | inactive
10 | C[C@@H](Nc1cc(NS(=O)(=O)N2CCC2)nc(SCc2cccc(F)c2F)n1)[C@@H](O)CO | 1.29% | –
11 | C=C1CCC(OC(C)=O)C2(C)CC3(O)OC(=O)C(C)=C3CC12 (stereo not drawn) | – | inactive

Each compound was assayed on KB-3-1 in the same assay as above. Settings: Five cell lines viability, CellTiter-Glo ATP luminescence, 48-72 h; max response: active compounds read low.
In short: as §1

Row | SMILES | max response | outcome
12 | COc1cc(/C=C/C(=O)OC(C)(C)C(OC2OC(CO)C(O)C(O)C2O)C(=O)OCc2ccc(OC3OC(CO)C(O)C(O)C3O)cc2)ccc1O (stereo not drawn) | 5.7% | –
13 | CN1Cc2c(N)cccc2C(c2ccccc2)C1 (stereo not drawn) | -2.79% | –
14 | Cn1c(=O)c2nc(/C=C/c3cccc(Cl)c3)n(C)c2n(C)c1=O | – | inactive
15 | C=C1CCC2C(C)(C(=O)O)CC(O)CC2(C)C1CC/C(C)=C/C(=O)O (stereo not drawn) | 5.42% | –
16 | CC(=O)N[C@H](Cc1ccc(O)cc1)C(=O)N[C@H](CCCN=C(N)N)C(=O)N[C@H](Cc1ccccc1)C(N)=O (Ac-[dY]-[dR]-[dF]-NH2) | – | inactive
17 | CC[C@H]1OC(=O)[C@H](C)[C@@H](O[C@H]2C[C@@](C)(OC)[C@@H](O)[C@H](C)O2)[C@H](C)[C@@H](O[C@@H]2O[C@H](C)C[C@H](N(C)C)[C@H]2O)[C@@](C)(O)C[C@@H](C)[C@@H]2N[C@@H](COCCOC)OC([C@H]2C)[C@]1(C)O | – | inactive
18 | N[C@@H](CC(=O)N1CCn2c(nnc2C(F)(F)F)C1)Cc1[nH]nc2c(F)c(F)ccc12 | -3.58% | –
19 | C[C@@H](Nc1cc(NS(=O)(=O)N2CCC2)nc(SCc2cccc(F)c2F)n1)[C@@H](O)CO | -2.77% | –

These compounds were tested on NIH3T3 in the same assay as above. Settings: Five cell lines viability, CellTiter-Glo ATP luminescence, 48-72 h; max response: active compounds read low.
In short: as §1

Row | SMILES | max response | Potency | outcome
20 | CCOC(=O)[C@H](CCc1ccccc1)CC1(C(=O)N[C@H]2CCc3ccccc3N(CC(=O)O)C2=O)CCCC1 | 3.76% | – | –
21 | O=C(c1ccc(NS(=O)(=O)c2cccc3cccnc23)cc1)N1CCN(CC2CC2)CC1 | 0.212% | – | –
22 | CC(=O)O[C@H]1[C@H](Oc2ccccc2COC(=O)C2(O)C=CCCC2=O)O[C@H](CO)[C@@H](O)[C@@H]1O (stereo partly drawn) | 0.519% | – | –
23 | CCc1nc(C(N)=O)c(Nc2ccc(N3CCC(N4CCN(C)CC4)CC3)c(OC)c2)nc1NC1CCOCC1 | – | 1.01 µM (active) and 831 nM (active) | –
24 | CCCC(N[C@@H](C)C(=O)N1[C@H](C(=O)O)C[C@@H]2CCCC[C@@H]21)C(=O)OCC (stereo partly drawn) | – | – | inactive
25 | C=CC(C)(O)CC/C=C(\C)C(=O)OC1CC2(C(=O)O)CCC3(C)C(=CCC4C5(C)CCC(OC6OC(COC7OCC(O)C(O)C7O)C(O)C(OC7OCC(O)C(O)C7O)C6OC6OC(CO)C(O)C(O)C6OC6OCC(O)C(O)C6O)C(C)(C)C5CCC43C)C2CC1(C)C (stereo not drawn) | 1.8% | – | –
26 | COc1cc(/C=C/C(=O)OC(C)(C)C(OC2OC(CO)C(O)C(O)C2O)C(=O)OCc2ccc(OC3OC(CO)C(O)C(O)C3O)cc2)ccc1O (stereo not drawn) | – | – | inactive
27 | CN1Cc2c(N)cccc2C(c2ccccc2)C1 (stereo not drawn) | – | – | inactive
28 | CC1=C2C(=O)C=C(CO)[C@@H]2[C@H]2OC(=O)[C@H](C)[C@@H]2[C@@H](O)C1 | -3.32% | – | –
29 | CC1(C)NC2N(C1=O)c1ccccc1C2(O)CC(C(=O)O)n1cnc2ccccc2c1=O (stereo not drawn) | -5.13% | – | –
30 | Cn1c(=O)c2nc(/C=C/c3cccc(Cl)c3)n(C)c2n(C)c1=O | -2.68% | – | –
31 | C=C1CCC2C(C)(C(=O)O)CC(O)CC2(C)C1CC/C(C)=C/C(=O)O (stereo not drawn) | – | – | inactive
32 | Cc1coc2c1CC1OC1(C)CCC1OC1(C)C2 (stereo not drawn) | – | – | inactive
33 | COc1ccc(C)c2sc(NC(=O)c3ccncc3)nc12 | 2.46% | – | –
34 | C/C=C(\C)C(=O)O[C@@H]1CC2[C@@H](CC=C3C[C@@H](O[C@H]4C[C@H](OC)[C@H](O[C@H]5C[C@H](OC)[C@H](O[C@H]6C[C@H](OC)[C@H](O[C@H]7C[C@@H](OC)[C@H](O[C@@H]8O[C@H](CO)[C@@H](O)[C@H](O)[C@H]8O)[C@@H](C)O7)[C@@H](C)O6)[C@@H](C)O5)[C@@H](C)O4)CC[C@@]32C)[C@@]2(O)CC[C@H](C(C)=O)[C@@]12C (stereo partly drawn) | 0.771% | – | –
35 | OC[C@H]1O[C@@H](Oc2cc(O)cc(-c3cc4ccc(O)cc4o3)c2)[C@H](O)[C@@H](O)[C@@H]1O | 4.16% | – | –
36 | CC1CCC2(C)C(CC(O)C(O)C23CO3)C1(C)CCC1=CC(=O)OC1O (stereo not drawn) | 3.09% | – | –
37 | CC1(C)CCCC2(C)C(CO)C3CCC2C31 (stereo not drawn) | – | – | inactive
38 | Cc1c(N2C(=O)c3ccc(C(=O)O)cc3C2=O)c(=O)n(-c2ccccc2)n1C | – | – | inactive
39 | CC1(C)CCC(C)(C)c2cc3c(cc21)Sc1ccccc1N=C3c1ccc(C(=O)O)cc1 | 3.93% | – | –

Row | SMILES | max response | Potency | outcome
40 | CC(=O)N[C@H](Cc1ccc(O)cc1)C(=O)N[C@H](CCCN=C(N)N)C(=O)N[C@H](Cc1ccccc1)C(N)=O (Ac-[dY]-[dR]-[dF]-NH2) | – | – | inactive
41 | COc1ccc(C(O[C@@H]2O[C@H](CO)[C@@H](O)[C@H](O)[C@H]2O)C(CO)Oc2ccc(/C=C/CO)cc2OC)cc1O (stereo partly drawn) | – | – | inactive
42 | COc1ccccc1[C@@H]1C2=C(CC(C)(C)CC2=O)Nc2n[nH]c(C(F)(F)F)c21 | – | – | inactive
43 | C[C@]1(OC(=O)/C=C/c2ccccc2)C[C@H](O)[C@]2(O)C=CO[C@@H](O[C@@H]3O[C@H](CO)[C@@H](O)[C@H](O)[C@H]3O)C12 (stereo partly drawn) | – | – | inactive
44 | COC1CC(OC2CCC3(C)C(=CCC4C3CCC3(C)C(C(C)O)CCC43O)C2)OC(C)C1OC1OC(C)C(OC2OC(COC3OC(COC4OC(CO)C(O)C(O)C4O)C(O)C(O)C3O)C(O)C(O)C2O)C(OC)C1O (stereo not drawn) | – | – | inactive
45 | CC(=O)N[C@H]1CCN(c2ccc(C3=NOC(CN[S+](=O)([O-])C(C)C)C3)cc2F)C1 (stereo partly drawn) | – | – | inactive
46 | CN(C)C/C=C/C(=O)Nc1ccc(C(=O)Nc2cccc(Nc3ncc(Cl)c(-c4c[nH]c5ccccc45)n3)c2)cc1 | – | 1.16 µM (active) and 2.09 µM (active) | –
47 | COc1cc(N2CCC(N(C)C)CC2)ccc1Nc1ncc(Cl)c(Nc2ccccc2P(C)(C)=O)n1 | – | 2.06 µM (active) | –
48 | CC[C@H]1OC(=O)[C@H](C)[C@@H](O[C@H]2C[C@@](C)(OC)[C@@H](O)[C@H](C)O2)[C@H](C)[C@@H](O[C@@H]2O[C@H](C)C[C@H](N(C)C)[C@H]2O)[C@@](C)(O)C[C@@H](C)[C@@H]2N[C@@H](COCCOC)OC([C@H]2C)[C@]1(C)O | -6.11% | – | –
49 | Cc1cc(O)cc(Oc2cc(C)c(C(=O)O)c(O)c2)c1 | 4.83% | – | –
50 | CN1C(=O)c2ccccc2-n2c(nc3ccccc3c2=O)/C1=C/c1ccccc1 | 3.9% | – | –
51 | C=C1C(OC(C)=O)C(=O)C2C(C)(C)C(OC(C)=O)CCC2(C)C1CC(OC(C)=O)/C(C)=C/COC(C)=O (stereo not drawn) | – | – | inactive
52 | CC[C@H](/C=C/[C@@H](C)[C@H]1CC[C@H]2[C@@H]3CC=C4C[C@@H](O)CC[C@]4(C)[C@H]3CC[C@]12C)C(C)C | – | – | inactive
53 | N[C@@H](CC(=O)N1CCn2c(nnc2C(F)(F)F)C1)Cc1[nH]nc2c(F)c(F)ccc12 | -1.97% | – | –
54 | C/C=C1/[C@H](O[C@@H]2O[C@H](CO)[C@@H](O)[C@H](O)[C@H]2O)OC=C(C(=O)OC)[C@H]1CC(=O)O[C@@H]1O[C@H](CO)[C@@H](O)[C@H](O)[C@H]1O | 4.1% | – | –
55 | COc1cc([C@H]2OC[C@@H]3[C@@H](c4ccc(O[C@@H]5O[C@H](CO)[C@@H](O)[C@H](O)[C@H]5O)c(OC)c4)OC[C@]23O)ccc1O | – | – | inactive
56 | CNc1nc(Nc2cnn([C@H]3CCN(C4COC4)C[C@@H]3F)c2Cl)ncc1C(F)(F)F | -26.9% | – | –
57 | C[C@@H](Nc1cc(NS(=O)(=O)N2CCC2)nc(SCc2cccc(F)c2F)n1)[C@@H](O)CO | – | – | inactive
58 | C=C1CCC(OC(C)=O)C2(C)CC3(O)OC(=O)C(C)=C3CC12 (stereo not drawn) | -2.74% | – | –

From PubChem BioAssay (NCATS)
